Mtb bLac sens = beta-lactam sensitization of Mtb H37Rv. M. tuberculosis H37Rv growth with meropenem, percent inhibition. inhibition, % at 25 µM. actives 0.27% (n = 330,000). AID 434955; call rule not given here;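 also: growth measured after seven days incubation then overnight dye step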
CCHF vOTU inh-1 = CCHFV vOTU protease inhibition; Pep-AMC fluorescence; inhibition, % at 11.5 µM; actives 0.55% (n = 370,000); AID 651958
Rv3671c protease = inhibitors of M. tuberculosis serine protease Rv3671c | P9WHR9 | inhibition, % at 5.96 µM | actives 0.048% (n = 320,000); in the data active = inhibition above about 38%;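 also: extracellular domain of Rv3671c used as enzyme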
Target sequence (P9WHR9 whole entry, looked up, the tested form may be a part): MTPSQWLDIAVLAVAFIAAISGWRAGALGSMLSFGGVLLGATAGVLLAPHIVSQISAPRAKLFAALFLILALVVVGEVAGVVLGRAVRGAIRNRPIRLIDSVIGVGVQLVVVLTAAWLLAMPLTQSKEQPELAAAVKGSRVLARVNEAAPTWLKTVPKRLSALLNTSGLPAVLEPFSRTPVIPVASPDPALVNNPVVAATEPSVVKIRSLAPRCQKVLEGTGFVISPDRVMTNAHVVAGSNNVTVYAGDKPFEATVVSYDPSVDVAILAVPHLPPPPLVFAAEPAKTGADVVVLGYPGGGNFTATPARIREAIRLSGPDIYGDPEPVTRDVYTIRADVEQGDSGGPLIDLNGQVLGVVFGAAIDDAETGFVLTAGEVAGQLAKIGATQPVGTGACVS
UGM FP inh = blocks M. tuberculosis UGM enzyme | P9WIQ1 | purified UGM, fluorescence polarization probe displacement | inhibition, % at 10 µM | actives 0.06% (n = 320,000); in the data active = inhibition above about 10%, passing the limit was not always enough
RecA splice inh = blocks M. tuberculosis RecA intein splicing; P9WHJ3; cell-free RecA intein splicing, fluorescence; inhibition, % (test concentration not listed); actives 0.75% (n = 290,000); AID 2221; in the data active = inhibition above about 30%
CCHF vOTU inh-2 = confirmation of CCHF virus vOTU protease inhibitors; inhibition, % at 11.5 µM; shares compounds with CCHF vOTU inh-1; actives 17% (n = 1,900); Recombinant CCHFV vOTU, Pep-AMC fluorescence
Numbers stand for hits; . = inactive; / = no result given. An excerpt weighted towards active compounds, which were near 1.2% of everything screened. Rule as the data show it, unless noted: active = inhibition above about 30%; inactive = the rest.

SMILES	Mtb bLac sens	CCHF vOTU inh-1	Rv3671c protease	UGM FP inh	RecA splice inh	CCHF vOTU inh-2
CC[C@@H](CCCc1ccc(F)cc1)CN(Cc1ccc(OC)cc1)S(=O)(=O)c1ccc(C)cc1	/	.	/	/	/	/
O=[N+]([O-])c1ccccc1-c1ccc(C(=S)N2CCCC2)o1	.	30.1	.	.	.	39.1
Cc1ccc(NC(=O)COC(=O)C2C3CC4OC(=O)C2C4C3)cc1 (stereo unspecified)	.	39.5	.	.	.	.
CN(CC(=O)Nc1ccc(F)cc1)C(=O)COC(=O)c1ccccc1	.	29.9	.	.	.	.
O=C1NN=C(c2ccccc2)C1Cc1ccccc1 (stereo unspecified)	/	.	/	/	/	/
CCC(CO)Oc1cc(NCc2cccc(C)c2)c2ncn(C(C)C)c2c1 (stereo unspecified)	.	.	.	.	/	/
CCOc1ccc(-n2c(SCC(=O)Nc3ccc(OCc4ccccc4)cc3)nnc2-c2ccc(Cl)cc2)cc1	/	.	/	/	/	/
O=C1NC[C@@H](CCCCN2C[C@H](Cc3ccc(O)cc3)N(CCC3CCCCC3)C(=O)C2=O)N(CC2CCCCC2)C1=O	/	35	/	/	/	.
COC(=O)[C@]1(CNC(C)=O)CC(=O)N(Cc2ccc(Cl)cc2)[C@@H]1c1ccc(OC)cc1	/	.	/	/	/	/
CC(C)(C)NCCC(O)c1cc(C(F)(F)F)nc2c(C(F)(F)F)cccc12 (stereo unspecified)	/	30.4	/	/	/	.
CC(=O)NCC(=O)OC(C)C(=O)Nc1ccc(C(C)=O)cc1 (stereo unspecified)	.	37.7	.	.	.	.
N#CC1=C(S)N(c2ccccc2)C(c2ccc(-c3ccc(Cl)c(Cl)c3)o2)NC1=O (stereo unspecified)	.	47	.	.	.	30
CC(=O)NC(c1ccccc1)c1cccnc1 (stereo unspecified)	.	.	.	.	.	/
COC(=O)C1(C(=O)OC)C[C@H](/C=C/c2ccccc2)N(Cc2ccccc2OC)[C@@H]1c1ccc(F)cc1	/	31	/	/	/	.
COc1ccc(OCC(=O)NNC(=O)C(=O)Nc2cc(OC)ccc2OC)cc1	.	35	.	.	.	.
Cc1c(P(=S)(c2ccccc2)c2ccccc2)[n+]2ccccc2n1C/C=C/c1ccccc1	/	30	/	/	/	.
C=CCN(CC#CC(=C)C)Cc1ccc(OC)cc1OC	/	.	/	/	/	/
CC(Nc1cccc2ccccc12)C(=O)N/N=C/c1ccccn1 (stereo unspecified)	.	114	.	.	.	.
CCN1/C(=C/c2ccc3cc(C)ccc3[n+]2CC)Sc2cc(C)c(C)cc21	/	.	/	/	/	/
O=C(Cc1ccccc1Cl)Nc1ccc(S(=O)(=O)Nc2nccs2)cc1	.	.	.	.	.	/
C[C@H]1C2CC(OC(=O)Nc3cccc(C(F)(F)F)c3)C(C2)[C@H]2CCCCN21 (stereo partly specified)	/	.	/	/	/	/
CCOC(=O)CC[C@@]1(C(=O)OCC)C[C@@H](CC(=O)NCc2ccc(OC)c(OC)c2)C(=O)N2CCCC=C21	/	.	/	/	/	/
N#Cc1ccc(/C=C2\CC3(OC(=O)c4ccc(Cl)cc4)CCCN2C3)cc1 (stereo unspecified)	/	.	/	/	/	/
COc1cc(NS(=O)(=O)c2ccc(Nc3nc(-c4ccccc4)cs3)cc2)nc(OC)n1	.	36	.	.	.	.
Cc1cccc(C)c1-n1cccc1/C=C1/C(=N)N2C(=NC1=O)SN=C2S(C)(=O)=O	.	35	.	.	.	.
SMILES	Mtb bLac sens	CCHF vOTU inh-1	Rv3671c protease	UGM FP inh	RecA splice inh	CCHF vOTU inh-2
O=C(NC1CCCCN(Cc2cccc(Cl)c2)C1=O)c1ccc2ccccc2c1 (stereo unspecified)	/	.	/	/	/	/
O=c1c2cc3cc(Cl)ccc3nc2ncn1CCc1c[nH]c2ccccc12	/	.	/	/	/	/
O=C1C=C(Nc2cccnc2)c2ccccc2C1=O	/	98	/	/	/	96
Cc1ccc2c(c1)c1c(n2CC(O)CNC2CCCCC2)CCCC1 (stereo unspecified)	.	64	.	.	.	.
O=C1C(N2CCOCC2)=C(n2nnc3ccccc32)C(=O)c2ccccc21	.	104	.	.	.	98
O=C(NCc1ccco1)/C(=C/c1ccc(C(F)(F)F)cc1)c1nc2ccccc2[nH]1	.	.	.	.	.	/
COc1ccc(N(C)S(=O)(=O)c2cccc(C(=O)Nc3nc(C)c(C(C)=O)s3)c2)cc1	.	35	.	.	/	.
CC1(Cc2ccccc2OC(F)(F)F)C(=O)Nc2ccc(OC(F)(F)F)cc21 (stereo unspecified)	/	32.9	/	/	/	.
COc1cccc(C2C3=C(CCCC3=O)Nc3[nH]n(-c4ccccc4)c(=O)c32)c1 (stereo unspecified)	.	.	.	.	.	/
CCn1c(=O)c(C(=O)NCCN2CCCCC2)c(O)c2ccccc21	.	34.2	.	.	/	.
CCOC(=O)CSc1nc2c(sc(=S)n2-c2ccc(CC)cc2)c(=O)[nH]1	.	35	.	.	.	.
CN(c1ccc(NC(=O)CCc2c[nH]c3ccccc23)cc1)c1ccccn1	/	.	/	/	/	/

Screening data as filed in PubChem BioAssay.
